# Test results as given in PubChem BioAssay (NCATS).
# “And” between values parts separate entries of the source, which are not always exact repeats. Identical values can stand only once. Inconclusive results are not listed. The source made the active and inactive calls. Unless noted, calls follow the shape of the dose curve; as a rule, active = well fitted curve in the direction sought with a large enough effect; inconclusive = small, poorly fitted or top-dose-only effect, or another doubt; inactive = no such curve, though single readings can be large; an effect the other way counts as inactive or inconclusive.
# Tested on: not listed separately
# Assay: Cell Viability - HUV-EC-C (AID 542);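 also: cells exposed to compound for 40 hours; % is scaled to controls: 0 for no effect and ±100 for the full control effect; nearly all actives have a fitted effect of over 35% in size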
# Details: HUV-EC-C endothelial cell viability, qHTS; series mostly up to 92.2 µM; activity change, negative = cytotoxicity: at the top concentration
# How it was run: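 Concentration-dependent ATP loss in HUV-EC-C cells is the measure. Exposure lasts 40 hr at 37 °C; luminescence follows CellTiter-Glo addition, and Hill fits give AC50.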
row,SMILES,outcome
1,CCCCCCCCCCCC(=O)O,inactive

# Tested on: not listed separately
# Assay: Cell Viability - H-4-II-E (AID 543);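 also: cells exposed to compound for 40 hours; % is scaled to controls: 0 for no effect and ±100 for the full control effect; nearly all actives have a fitted effect of over 35% in size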
# Details: H-4-II-E rat hepatoma viability; series mostly up to 92.2 µM; activity change, negative = cytotoxic: at the top concentration
# How it was run: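 AC50 from Hill-modelled qHTS concentration-response curves. H-4-II-E rat hepatoma cells in complete medium, 40 hr exposure at 37 °C, viability by CellTiter-Glo ATP luminescence.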
SMILES,"activity change, negative = cytotoxic",Potency
C=CCc1ccc(OC)c(OC)c1,6.01% (inactive),
C=C(C)C1CC=C(C)C(O)C1 (centres undefined),-5.41% (inactive),
CC1=C2[C@H](/C=C(\C)C(=O)O)CC[C@@H](C)[C@H]2CC1,-12.7% (inactive),
CCCCCCCCCCCC(=O)O,,inactive

# Tested on: not listed separately
# Assay: Cell Viability - SH-SY5Y (AID 544);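 also: cells exposed to compound for 40 hours; nearly all actives have a fitted effect of over 55% in size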
# Details: SH-SY5Y neuroblastoma cell viability; series mostly up to 92.2 µM; viability change, negative = cytotoxic: at the top concentration
# How it was run: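 Quantitative HTS in SH-SY5Y neuroblastoma cells, 40 hr treatment at 37 °C, ATP content by luciferase luminescence; AC50 from Hill fits.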
SMILES,"viability change, negative = cytotoxic",Potency
C=CCc1ccc(OC)c(OC)c1,0.584% (inactive),
C=C(C)C1CC=C(C)C(O)C1 (centres undefined),-9.91% (inactive),
CC1=C2[C@H](/C=C(\C)C(=O)O)CC[C@@H](C)[C@H]2CC1,-10.6% (inactive),
CCCCCCCCCCCC(=O)O,,inactive

# Tested on: not listed separately
# Assay: Cell Viability - Renal Proximal Tubule (AID 545);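 also: cells exposed to compound for 40 hours; nearly all actives have a fitted effect of over 40% in size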
# Details: renal proximal tubule cells viability, primary cells of rat origin; at 91.7 µM (top of the series)
# How it was run: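 Luminescent ATP signal (CellTiter-Glo) served as the viability read-out after 40 hr compound exposure of freshly isolated rat proximal tubule cells at 37 °C. Concentration-dependent ATP loss was fitted with the Hill equation to give AC50.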
row,SMILES,"activity change, negative = cytotoxicity"
1,C=CCc1ccc(OC)c(OC)c1,-5.61% (inactive)
2,C=C(C)C1CC=C(C)C(O)C1 (centres undefined),6.86% (inactive)
3,CC1=C2[C@H](/C=C(\C)C(=O)O)CC[C@@H](C)[C@H]2CC1,-15.1% (inactive)
4,CCCCCCCCCCCC(=O)O,-7.81% (inactive) and -14% (inactive)

# Tested on: not listed separately
# Assay: Cell Viability - Mesenchymal (AID 546);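 also: cells exposed to compound for 40 hours before reading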
# Details: mesenchymal cells viability, qHTS; activity change, negative = cytotoxicity: at 91.7 µM (top of the series)
# How it was run: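 CellTiter-Glo luminescence (intracellular ATP, 20 min room temperature) after 40 hr compound exposure at 37 °C of 1000 glomerulus-derived human kidney mesenchymal cells/well; AC50 values obtained by fitting qHTS concentration-response data to the Hill equation.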
row,SMILES,"activity change, negative = cytotoxicity"
1,C=CCc1ccc(OC)c(OC)c1,-7.19% (inactive)
2,C=C(C)C1CC=C(C)C(O)C1 (centres undefined),2.7% (inactive)
3,CC1=C2[C@H](/C=C(\C)C(=O)O)CC[C@@H](C)[C@H]2CC1,9.76% (inactive)
4,CCCCCCCCCCCC(=O)O,-0.623% (inactive) and 0.657% (inactive)

# Target: 3',5'-cyclic-AMP phosphodiesterase 4B (Homo sapiens) (UniProt Q07343)
# Assay: qHTS Assay for Inhibitors of PDE-IV (AID 607; active = well fitted activation curve with a large enough effect in the main read-out, with a control signal flat, not every such curve was filed as active; also: % of control where 0% means no effect)
# Details: HEK293 ACTOne CNG channel cells, membrane potential fluorescence; series mostly up to 22.9 µM; activation (PDE inhibition): at the top concentration
# How it was run: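 ACTOne HEK293 cells carry a modified cAMP-gated CNG channel and express endogenous PDE4; plated 1000 cells/well, compounds up to 22.9 uM final. Membrane-potential dye fluorescence (ex 535/em 590) was read; parental cells received 10 uM forskolin + 100 uM RO 20-1724.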
# Sequence of 3',5'-cyclic-AMP phosphodiesterase 4B (Homo sapiens) (Q07343 whole entry, looked up): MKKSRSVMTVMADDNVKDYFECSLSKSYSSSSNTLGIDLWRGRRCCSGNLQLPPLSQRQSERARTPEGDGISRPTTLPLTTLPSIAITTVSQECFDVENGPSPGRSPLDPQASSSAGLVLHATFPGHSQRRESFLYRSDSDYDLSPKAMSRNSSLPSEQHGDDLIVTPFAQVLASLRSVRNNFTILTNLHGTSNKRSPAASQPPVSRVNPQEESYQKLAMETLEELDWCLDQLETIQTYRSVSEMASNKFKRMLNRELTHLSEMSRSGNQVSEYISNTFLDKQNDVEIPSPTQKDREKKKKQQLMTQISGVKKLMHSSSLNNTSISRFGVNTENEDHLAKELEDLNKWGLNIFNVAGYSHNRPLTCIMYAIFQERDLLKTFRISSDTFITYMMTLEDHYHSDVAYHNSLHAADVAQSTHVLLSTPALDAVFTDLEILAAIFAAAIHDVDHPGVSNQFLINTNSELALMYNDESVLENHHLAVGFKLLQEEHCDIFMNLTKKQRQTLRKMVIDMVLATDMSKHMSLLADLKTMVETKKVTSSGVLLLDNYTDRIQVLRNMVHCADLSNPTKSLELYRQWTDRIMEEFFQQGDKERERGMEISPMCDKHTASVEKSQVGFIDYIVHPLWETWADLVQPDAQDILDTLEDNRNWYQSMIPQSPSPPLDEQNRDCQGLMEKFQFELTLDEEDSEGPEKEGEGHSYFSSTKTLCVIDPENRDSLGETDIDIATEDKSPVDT
row,SMILES,activation (PDE inhibition)
1,CN(C)Cc1ccccc1-c1ccc2ncnc(N(C)C)c2c1,24.5% (inactive)
2,COc1ccc2[nH]cc(CCNc3ncncc3-c3ccccc3C(F)(F)F)c2c1,-26.7% (inactive)
3,CNc1ncncc1-c1ccccc1CN(C)C,7.51% (inactive)
4,CN(C)C(=O)c1ccc(-c2ccc3ncnc(Nc4ccc(F)cc4)c3c2)cc1,13% (inactive)
5,c1ccc2c(NCCN3CCOCC3)nc(-c3ccc4c(c3)OCO4)nc2c1,-0.422% (inactive)
6,O=c1cnc2cnc(N3CCOCC3)nc2n1Cc1cccs1,27.4% (inactive)
7,COc1ccccc1CNc1ncncc1-c1ccccc1C(F)(F)F,24.3% (inactive)
8,COc1ncc2nc(-c3cccs3)c(=O)n(CCC#N)c2n1,-3.52% (inactive)
9,COc1ccccc1-c1nccc(N2CCN(C)CC2)n1,14.3% (inactive)

# Tested on: not listed separately
# Assay: Cellular Toxicity (caspase-3) HepG2 (AID 654);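 also: cells exposed to compound for 16 hours before reading; 0% = DMSO alone and 100% = caspase signal from 100 µM tamoxifen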
# Details: HepG2 caspase-3 activation, luminescence, 0% = DMSO only, 100% = tamoxifen; series mostly up to 92.2 µM; caspase-3 activation: at the top concentration
# How it was run: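 Concentration-response AC50 values reflect caspase-3/7 induction in HepG2 cells after 16 hours of compound exposure, quantified by luminescence from liberated aminoluciferin and referenced to 100 uM tamoxifen as full stimulation.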
SMILES,caspase-3 activation,outcome
C=CCc1ccc(OC)c(OC)c1,-0.337% (inactive),
C=C(C)C1CC=C(C)C(O)C1 (centres undefined),0.176% (inactive),
CC1=C2[C@H](/C=C(\C)C(=O)O)CC[C@@H](C)[C@H]2CC1,0.912% (inactive),
CCCCCCCCCCCC(=O)O,,inactive

# Tested on: not listed separately
# Assay: Cellular Toxicity (caspase-3) Jurkat (AID 655);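 also: cells exposed to compound for 16 h at 37 °C before reading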
# Details: Jurkat caspase-3 activation, luminescence, DMSO = 0%, tamoxifen = 100%; at 92.2 µM (top of the series)
# How it was run: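 5000 Jurkat cells/well; compound 16 hr, 37 °C; Caspase-Glo 3/7 added, 20 min RT; luminescence read. Norm: DMSO = 0%, tamoxifen 100 uM = 100%. AC50, Hill model.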
row,SMILES,caspase-3 activation
1,C=CCc1ccc(OC)c(OC)c1,-0.00061% (inactive)
2,C=C(C)C1CC=C(C)C(O)C1 (centres undefined),-2.18% (inactive)
3,CC1=C2[C@H](/C=C(\C)C(=O)O)CC[C@@H](C)[C@H]2CC1,97.3% (active)
4,CCCCCCCCCCCC(=O)O,-6.31% (inactive) and -4.32% (inactive)
